Values joined by “and” are separate entries in the source; they are usually repeats but may differ in a detail not shown here. Equal entries are not always repeated. Results filed as inconclusive are left out. A call without a number means that no potency is given here. Unmarked numbers belong to inactive results. Active and inactive are the calls of the source. Calls come from the whole dose curve; as a rule, active = well fitted curve in the direction sought with a large enough effect in the repeat runs; inconclusive = weak or mixed curves; inactive = no such curve, though single readings can be large; an effect the other way counts as inactive or inconclusive.
Tests used:
[1] = A CellTox Green Cytotoxicity Assay to monitor cytotoxicity in HEK293 cells - 40 hour (AID 1224871); note: nearly all actives have a fitted effect of over 45% in size; note: potency is the fitted concentration of half-maximal effect
Method in brief: (§1)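 HEK293 cells premixed with CellTox Green dye were seeded at 600 cells/well and left 5 h at 37 C/5% CO2 before pin transfer of 23 nL compound in DMSO. Fluorescence from dye bound to dead-cell DNA was read during 40 h treatment.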

[2] = qHTS RealTime-Glo MT Cell Viability Assay in HEK293 cells - 16 hour (AID 1224872); note: nearly all actives have a fitted effect of over 50% in size; note: potency is the fitted concentration of half-maximal effect
Method in brief: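 Luminescence generated by NanoLuc from substrate produced by living HEK293 cells served as the viability signal. Each value reflects the reading at its stated time point during continuous 40 h compound exposure at 37 C.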

[3] = qHTS RealTime-Glo MT Cell Viability Assay in HEK293 cells - 40 hour (AID 1224874); conditions: RealTime-Glo luminescence; max response: active compounds read low; note: nearly all actives have a fitted effect of over 50% in size; note: potency is the fitted concentration of half-maximal effect
Method in brief: (§2)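 HEK293 cells mixed with RealTime-Glo reagents (NanoLuc plus cell-permeant prosubstrate) at 600 cells/well, preincubated 5 h at 37 C/5% CO2, then given 23 nL compound in DMSO. Nonlytic luminescence from viable cells was read at 0, 8, 16, 24, 32 and 40 h.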

[4] = A CellTox Green Cytotoxicity Assay to monitor cytotoxicity in HEK293 cells - 24 hour (AID 1224875); note: nearly all actives have a fitted effect of over 45% in size; note: potency is the fitted concentration of half-maximal effect
Method in brief: as §1

[5] = A CellTox Green Cytotoxicity Assay to monitor cytotoxicity in HepG2 cells - 16 hour (AID 1224876); note: nearly all actives have a fitted effect of over 45% in size; note: potency is the fitted concentration of half-maximal effect
Method in brief: (§3)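 HepG2 cells were seeded together with the CellTox Green dye at 600 cells/well, left 5 h at 37 C/5% CO2, then given compounds in DMSO. Fluorescence from dye bound to dead-cell DNA was read repeatedly over 40 h of treatment at 37 C.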

[6] = qHTS RealTime-Glo MT Cell Viability Assay in HepG2 cells - 32 hour (AID 1224877); note: nearly all actives have a fitted effect of over 55% in size; note: potency is the fitted concentration of half-maximal effect
Method in brief: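 Tox21 10K library screened in qHTS format on HepG2 cells carrying RealTime-Glo reagents. Compounds were added after a 5 h preincubation, and the luminescent signal from continuous culture was measured repeatedly during 40 h treatment.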

[7] = A CellTox Green Cytotoxicity Assay to monitor cytotoxicity in HepG2 cells - 24 hour (AID 1224878); note: nearly all actives have a fitted effect of over 45% in size; note: potency is the fitted concentration of half-maximal effect
Method in brief: as §3

[8] = A CellTox Green Cytotoxicity Assay to monitor cytotoxicity in HepG2 cells - 40 hour (AID 1224879); note: nearly all actives have a fitted effect of over 40% in size; note: potency is the fitted concentration of half-maximal effect
Method in brief: as §3

[9] = qHTS RealTime-Glo MT Cell Viability Assay in HEK293 cells - 0 hour (AID 1224880); note: nearly all actives have a fitted effect of over 45% in size; note: potency is the fitted concentration of half-maximal effect
Method in brief: as §2

[10] = qHTS RealTime-Glo MT Cell Viability Assay in HepG2 cells - 8 hour (AID 1224873); note: nearly all actives have a fitted effect of over 55% in size
Method in brief: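 HepG2 cells mixed with RealTime-Glo MT reagents (NanoLuc plus cell-permeant prosubstrate) were seeded at 600 cells/well, incubated 5 h at 37 C/5% CO2, then pinned with compounds in DMSO; nonlytic luminescence tracked viability during 40 h treatment.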

Structure (SMILES): CCCCCCCCCCCCCCOS(=O)(=O)O
- Potency [1]: 43.6 µM (active)
- Potency [2]: inactive
- max response [3]: -13.8%
- Potency [4]: 43.6 µM (active)
- Potency [5]: 34.7 µM (active)
- Potency [6]: inactive
- Potency [7]: 34.7 µM (active)
- Potency [8]: 34.7 µM (active)

Structure (SMILES): OC(CN1CCC(Cc2ccc(F)cc2)CC1)c1ccc(Cl)cc1 (centres undefined)
- Potency [1]: 21.3 µM (active)
- Potency [2]: 9.52 µM (active)
- Potency [3]: 9.52 µM (active)
- Potency [7]: 21.3 µM (active)

Structure (SMILES): COc1ccc(C(=O)Nc2nc3ccccc3c(NCc3ccccc3)c2C#N)cc1
- Potency [1]: inactive
- Potency [2]: inactive
- max response [3]: -18.2%
- Potency [4]: inactive
- Potency [5]: inactive
- Potency [7]: inactive
- Potency [8]: inactive
- Potency [9]: inactive

Structure (SMILES): Cc1c(N)cccc1[N+](=O)[O-]
- Potency [1]: inactive
- Potency [2]: inactive
- max response [3]: -13.1%
- Potency [4]: inactive
- Potency [5]: inactive
- Potency [6]: inactive
- Potency [7]: inactive
- Potency [8]: inactive
- Potency [9]: inactive

Structure (SMILES): CCC(Cl)CCC(Cl)C(Cl)CC(Cl)C(Cl)C(Cl)CCl (centres undefined)
- Potency [1]: inactive
- Potency [2]: inactive
- max response [3]: 0.988%
- Potency [4]: inactive
- Potency [5]: inactive
- Potency [6]: inactive
- Potency [7]: inactive
- Potency [8]: inactive
- Potency [9]: inactive

Structure (SMILES): C[Si](C)(CCCN)O[Si](C)(C)CCCN
- Potency [1]: inactive
- Potency [2]: inactive
- max response [3]: -16%
- Potency [4]: inactive
- Potency [5]: inactive
- Potency [6]: inactive
- Potency [7]: inactive
- Potency [8]: inactive
- Potency [9]: inactive

Structure (SMILES): Cc1ncc(CO)c(C=O)c1O
- Potency [1]: inactive
- Potency [2]: inactive
- max response [3]: 0.556%
- Potency [4]: inactive
- Potency [5]: inactive
- Potency [6]: inactive
- Potency [7]: inactive
- Potency [8]: inactive
- Potency [9]: inactive

Structure (SMILES): CCCCCCCCCCCCCCCCOS(=O)(=O)O
- Potency [1]: 21.3 µM (active)
- Potency [2]: inactive
- max response [3]: -27.5%
- Potency [4]: 19 µM (active)
- Potency [6]: inactive
- Potency [9]: inactive

Structure (SMILES): C=CC(=O)OCCOCCOCCOCCOC(=O)C=C
- Potency [1]: 49.2 µM (active) and 48.5 µM (active)
- Potency [2]: 43.2 µM (active)
- Potency [3]: 31.1 µM (active) and 19.3 µM (active)
- Potency [4]: inactive
- Potency [5]: inactive
- Potency [6]: 48.5 µM (active)
- Potency [7]: inactive
- Potency [8]: 24.7 µM (active) and 13.7 µM (active)
- Potency [9]: inactive

Structure (SMILES): COc1cc2nc(N3CCN(C(=O)C4COc5ccccc5O4)CC3)nc(N)c2cc1OC (centres undefined)
- Potency [1]: inactive
- Potency [10]: inactive
- Potency [3]: 23.9 µM (active)
- Potency [4]: inactive
- Potency [5]: inactive
- Potency [6]: inactive
- Potency [7]: 23.9 µM (active)
- Potency [8]: 23.9 µM (active)
- Potency [9]: 19 µM (active)

Structure (SMILES): CC(=O)c1ccc2c(c1)N(CCCN1CCC(CCO)CC1)c1ccccc1S2
- Potency [1]: 23.9 µM (active)
- Potency [10]: inactive
- Potency [3]: 21.3 µM (active)
- Potency [4]: inactive
- Potency [5]: 21.3 µM (active)
- Potency [6]: inactive
- Potency [7]: 23.9 µM (active)
- Potency [8]: 23.9 µM (active)
- Potency [9]: inactive

Structure (SMILES): O=C(O)c1nc(Cl)c(Cl)c(Cl)c1Cl
- Potency [1]: inactive
- Potency [2]: inactive
- Potency [4]: inactive
- Potency [5]: inactive
- Potency [6]: inactive
- Potency [7]: inactive
- Potency [8]: inactive
- Potency [9]: inactive

Structure (SMILES): CN(C)c1ccc(CCO)cc1
- Potency [1]: inactive
- Potency [10]: inactive
- Potency [3]: 34.5 µM (active)
- Potency [4]: inactive
- Potency [5]: inactive
- Potency [6]: inactive
- Potency [7]: inactive
- Potency [8]: inactive
- Potency [9]: inactive

Structure (SMILES): CCCCc1nc2cccnc2n1Cc1ccc(-c2ccccc2-c2nnn[nH]2)cc1
- Potency [1]: inactive
- Potency [10]: inactive
- Potency [4]: inactive
- Potency [5]: inactive
- Potency [6]: inactive
- Potency [7]: inactive
- Potency [9]: 21.9 µM (active)

Structure (SMILES): NC(=O)C(c1ccccc1)(c1ccccc1)[C@@H]1CCN(CCc2ccc3c(c2)CCO3)C1
- Potency [1]: 21.3 µM (active)
- Potency [10]: inactive
- Potency [4]: 21.3 µM (active)
- Potency [5]: 23.9 µM (active)
- Potency [6]: inactive
- Potency [7]: 21.3 µM (active)
- Potency [8]: 23.9 µM (active)

Structure (SMILES): O=C(OCCCCCCOC(=O)c1ccccc1)c1ccccc1
- Potency [1]: inactive
- Potency [10]: inactive
- Potency [4]: inactive
- Potency [5]: inactive
- Potency [6]: inactive
- Potency [7]: inactive
- Potency [8]: inactive

Structure (SMILES): CC(C)(O)c1ccc(CNC(=O)c2cccnc2Oc2ccc(F)cc2)cc1
- Potency [1]: inactive
- Potency [10]: inactive
- Potency [4]: inactive
- Potency [5]: inactive
- Potency [6]: inactive
- Potency [7]: inactive
- Potency [8]: inactive
- Potency [9]: inactive

Structure (SMILES): S=C([S-])NCCNC(=S)[S-].[Mn+2]
- Potency [1]: inactive
- Potency [10]: inactive
- Potency [4]: inactive
- Potency [5]: inactive
- Potency [6]: inactive
- Potency [7]: inactive
- Potency [8]: inactive
- Potency [9]: inactive

Structure (SMILES): O=C(O)c1ccc(-n2nc(-c3ccccc3O)nc2-c2ccccc2O)cc1
- Potency [1]: inactive
- Potency [2]: inactive
- Potency [4]: inactive
- Potency [5]: inactive
- Potency [6]: inactive
- Potency [7]: inactive
- Potency [9]: inactive

Structure (SMILES): CC(C)Cc1ccc(C(C)C(=O)OCc2ccccn2)cc1 (centres undefined)
- Potency [1]: inactive
- Potency [10]: inactive
- Potency [4]: inactive
- Potency [5]: inactive
- Potency [6]: inactive
- Potency [7]: inactive
- Potency [8]: inactive
- Potency [9]: inactive

Structure (SMILES): Brc1c2ccccc2cc2ccccc12
- Potency [1]: inactive
- Potency [10]: inactive
- max response [3]: -17.1%
- Potency [4]: inactive
- Potency [5]: inactive
- Potency [6]: inactive
- Potency [7]: inactive
- Potency [8]: inactive
- Potency [9]: inactive

Structure (SMILES): CCOC(=O)NCCOc1ccc(Oc2ccccc2)cc1
- Potency [1]: inactive
- Potency [10]: inactive
- Potency [3]: 21.9 µM (active)
- Potency [4]: inactive
- Potency [5]: inactive
- Potency [6]: inactive
- Potency [7]: inactive
- Potency [8]: inactive
- Potency [9]: inactive

Structure (SMILES): CCC(=O)O[C@]1(C(=O)CCl)[C@@H](C)C[C@H]2[C@@H]3CCC4=CC(=O)C=C[C@]4(C)[C@@]3(F)[C@@H](O)C[C@@]21C
- Potency [1]: inactive
- Potency [10]: inactive
- Potency [4]: inactive
- Potency [5]: inactive
- Potency [6]: inactive
- Potency [7]: inactive
- Potency [8]: inactive
- Potency [9]: inactive
